PNC inhibitor: inhibitors of perinucleolar compartment assembly; activity change (PNC), negative = inhibition, % at 10 µM; AID 2417; actives 3.1% (n = 140,000); PC3M PTB-GFP, PNC prevalence imaging, 16 h; hits give low values;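 active = readout at or below -70, meaning at least 70% loss of cells showing the perinucleolar compartment, a nuclear body marking cancer cells; inconclusive = readout between -30 and a set limit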;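 also: plate controls were DMSO wells for no effect and camptothecin positive control wells for full effect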
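PC3M cells stably expressing PTB-GFP, 750–1000 cells/well, treated 16 h at 37 °C with compound (23 nl of library stock), in duplicate. After paraformaldehyde fixation and Hoechst stain, imaged at 20x; PNC prevalence scored by image analysis.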
IMPase Li cell: cell-permeable IMPase inhibitors with lithium potentiation; CHO-M1 cells, IP1 TR-FRET (IP-One), carbachol + lithium; Potency, µM (series often up to 59.4 µM), for inactives: at the highest dose activity, negative = IMPase inhibition, actives largely listed as inhibitors; actives 0.35% (n = 210,000); AID 1457;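 also: IP1 builds up when IMPase is blocked and the TR-FRET signal falls; potency is read from the fitted curve at half-maximal effect; plate controls were basal vehicle for no effect and high inhibitor control for full effect; nearly all actives have a fitted effect of over 50% in size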
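Readout is a homogeneous TR-FRET IP1 immunoassay (Ex 320, Em 665 and 620), where raised cytosolic IP1 lowers signal. Cells were CHO-M1 treated 30 min at 37C with test compounds plus a little lithium; AC50 values came from Hill-equation fitting.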
ALDH1A1 block: inhibitors of human aldehyde dehydrogenase 1A1. Potency, µM (top dose mostly 75.3 µM), without a hit: at the highest dose activity, negative = inhibition, most hits filed as inhibitors. actives 7.3% (n = 220,000). AID 1030. P00352. Purified ALDH1A1, NADH fluorescence, propionaldehyde substrate; active = well fitted inhibition curve with a large enough effect, not every such curve was filed as active; inconclusive = small, poorly fitted or top-dose-only effect, or another doubt; inactive = no such curve, though single readings can be large or run the other way;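 also: potency is read from the fitted curve at half-maximal effect; plate controls were no enzyme wells and a reference inhibitor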
HPGD block: HPGD (human) dehydrogenase inhibition; P15428; purified HPGD, NADH fluorescence kinetic, PGE2 substrate; Potency, µM, for the others: top-dose activity change, negative = inhibition, usual class: inhibitors; actives 4.3% (n = 150,000); active = well fitted inhibition curve with a large enough effect, not every such curve was filed as active; inconclusive = small, poorly fitted or top-dose-only effect, or another doubt; inactive = no such curve, though single readings can be large or run the other way; also: potency is read from the fitted curve at half-maximal effect
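20 nM HPGD preincubated 15 min at room temperature with compound in 50 mM Tris-HCl pH 8, 0.01% Tween 20. Started with 1 mM NAD+ and 30 uM prostaglandin E2; NADH fluorescence (360/450 nm) read 5 times over 30-s intervals, last minus first.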
IMPase cell inh: IMPase inhibition in cells. 120,000 tested, under 10 active. P97697. CHO-M1 cells, IP1 accumulation, HTRF TR-FRET ratio. inhibition (IP1 accumulation), % at 46.1 µM; active = well fitted curve in the direction sought with a large enough effect in the signal ratio, not every such curve was filed as active; inconclusive = small, poorly fitted or top-dose-only effect, or a change in a side signal; inactive = no such curve, though single readings can be large or run the other way; the % refers to the signal ratio;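 also: cells stimulated with carbachol in lithium chloride buffer; plate controls were DMSO basal wells for no effect and reference inhibitor wells for full effect; higher means more IMPase inhibition seen as more IP1 and lower FRET ratio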
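Seeded CHO-M1 cells were dosed with compound at up to 46 uM, stimulated with carbachol for 30 min, then lysed in IP-One detection reagents. Higher IP1 lowers the TR-FRET signal.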
ALOX12 inhib: inhibitors of human 12-lipoxygenase (ALOX12). Potency, µM (series often up to 57.1 µM), without a hit: top-dose activity change, negative = inhibition, hits mostly inhibitors. P18054. purified 12-hLO, xylenol orange hydroperoxide absorbance. actives 0.12% (n = 150,000). AID 1452; also: potency is read from the fitted curve at half-maximal effect; nearly all actives have a fitted effect of over 55% in size
Target sequence (P18054 whole entry, looked up): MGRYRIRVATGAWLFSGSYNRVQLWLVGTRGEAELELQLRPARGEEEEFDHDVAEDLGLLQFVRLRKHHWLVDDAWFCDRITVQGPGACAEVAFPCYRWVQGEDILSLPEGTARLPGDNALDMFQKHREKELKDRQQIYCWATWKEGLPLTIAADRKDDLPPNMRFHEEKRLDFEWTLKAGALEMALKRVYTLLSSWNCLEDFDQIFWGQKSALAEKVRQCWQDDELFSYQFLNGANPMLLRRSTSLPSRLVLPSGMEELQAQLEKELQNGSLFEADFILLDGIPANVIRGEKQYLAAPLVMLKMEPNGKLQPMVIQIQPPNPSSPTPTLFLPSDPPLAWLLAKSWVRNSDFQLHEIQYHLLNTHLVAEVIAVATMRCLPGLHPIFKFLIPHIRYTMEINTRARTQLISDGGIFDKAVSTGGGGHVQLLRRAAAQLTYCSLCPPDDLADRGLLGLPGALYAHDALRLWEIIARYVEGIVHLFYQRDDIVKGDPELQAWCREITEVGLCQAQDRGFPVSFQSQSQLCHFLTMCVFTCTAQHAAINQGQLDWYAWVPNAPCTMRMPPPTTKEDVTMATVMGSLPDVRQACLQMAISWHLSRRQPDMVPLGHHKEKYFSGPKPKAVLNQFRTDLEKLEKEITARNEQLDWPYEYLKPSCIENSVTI
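Hydroperoxide formation by human 12-lipoxygenase from 40 uM arachidonic acid was followed colorimetrically via ferric-xylenol orange complex, using the 573/405 nm absorbance ratio. Enzyme concentration was 150 nM, with 30 min reaction at room temperature.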
An asterisk follows results filed as active; u = inconclusive; x = not tested or not shown; [ ] = dose if it differs, or a comment. Sampled rows, rich in hits. Any-hit rate of the full collection: about 11%. Unless noted, calls follow the shape of the dose curve; as a rule, active = well fitted curve in the direction sought with a large enough effect; inconclusive = small, poorly fitted or top-dose-only effect, or another doubt; inactive = no such curve, though single readings can be large; an effect the other way counts as inactive or inconclusive. Unless noted, % is scaled to controls: 0 for no effect and ±100 for the full control effect.

SMILES	PNC inhibitor	IMPase Li cell	ALDH1A1 block	HPGD block	IMPase cell inh	ALOX12 inhib
O=C(/C=C/c1ccc(-c2ccccc2[N+](=O)[O-])o1)c1ccc(Br)cc1	u	16%	7.1µM*	-23%	-9	-1%
C1CCCC1	x	6%	-3%	-2%	x	-4%
CC1=C(/C=C/C(C)=C/C=C/C(C)=C\C(=O)O)C(C)(C)CCC1	x	12%	u	-14%	x	1%
O=C(Nc1sc2c(c1C(=O)c1ccc(Cl)cc1)CCCC2)c1cccnc1	26	35%[38.3 µM]	20µM*	-18%	3[1.84 µM]	3%
COCC(=O)N1CCC2(CC1)CN(C(=O)Nc1cccc(C#N)c1)C2	x	-8%	-6%	-7%	x	2%
CNc1ccccc(C(=O)/C=C/c2ccccc2OC)c1=O	52	4%	10µM*	13µM*	x	-8%
CCCC/C=C/C(NC(=O)c1ccccc1)c1ccccc1 (centres undefined)	x	6%	u	-6%	x	-2%
CC(C)(C)c1cc(C(=S)N2CCN(CCO)CC2)cc(C(C)(C)C)c1O	u	32%[38.3 µM]	18µM*	25µM*	8	u
COc1ccc(-c2cc(C(F)(F)F)nc(SCCC(=O)Nc3ccc(NC(C)=O)cc3)n2)cc1	x	x	x	x	-6	x
COc1ccccc1CNC(=O)CSc1ccc(C)cc1	u	20%	1%	14µM*	x	-6%
O=C(NCc1nc2ccccc2[nH]1)c1cccs1	-87*	-30%[38.3 µM]	3%	-6%	-11	3%
C=CCn1cc(C(=O)NCC2CCCO2)c(=O)c2cc(S(=O)(=O)N3CCCCCC3)ccc21 (centres undefined)	-2	14%[38.3 µM]	13µM*	-11%	3	-2%
Cc1ccccc1N1C(=O)CSC1=C(C#N)C#N	x	-1%	3.5µM*	x	x	x
COc1ccc(-c2noc(CCC(=O)Nc3ccc4c(c3)OCCO4)n2)cc1	-15	41%[38.3 µM]	u	-26%	18	3%
Fc1ccccc1-n1cn[nH]c1=S	x	3%	-15%	x	x	x
CC(=O)Nc1ccc2nc(-c3cccnc3)[nH]c2c1	-100*	0%	u	u	-16	1%
CC1CCN(c2ccccc2NC(=O)c2ccc(F)cc2)CC1	42	81%[38.3 µM]	u	u	12	0%
CCCCCCNC(=O)Cc1c(O)c2ccccc2[nH]c1=O	u	12%[38.3 µM]	u	u	-3	-8%
Cn1cccc1/C=C1\SC(=S)N(NC(=O)c2cccc(Cl)c2)C1=O	-23	13%	2µM*	-17%	x	-25%
CCOC(=O)N1CCC(N2Cc3cccc(C(=O)NCc4ccccc4OC)c3C2=O)CC1	-100*	13%	5%	-11%	-2	-5%
COC(=O)Cn1c(=NC(=O)C(C)C)sc2c(C)cc(C)cc21	5	33%[38.3 µM]	-13%	-12%	u	-2%
NC(=O)c1ccc[n+]([C@@H]2O[C@H](COP(=O)([O-])OP(=O)(O)OC[C@H]3O[C@@H](n4cnc5c(N)ncnc54)[C@@H](O)[C@@H]3O)[C@@H](O)[C@@H]2O)c1	x	-8%	5%[20.9 µM]	-5%	2[20.6 µM]	-1%[25.6 µM]
COc1ccccc1N1CCN(C(=O)CSc2nc(-c3ccco3)cc(C(F)(F)F)n2)CC1	-15	6%[38.3 µM]	7.9µM*	-26%	-4	-14%
O=C(NCc1ccc(N2CCCC2=O)cc1)NC1CCCCC1	-1	19%[38.3 µM]	6%	22µM*	-5	-2%
CCCC(=O)Nc1ccc(C(=O)NNC(=O)c2ccccc2Br)cc1	-1	-24%[38.3 µM]	u	28µM*	0	-1%
COC(=O)c1ccc(C(NC(=O)OCc2ccccc2)/C(F)=C/[C@@H](C)C(=O)NCc2cc(C)on2)cc1 (some centres undefined)	x	-2%	-5%	-10%	x	-1%
COCC(=O)N1CCC2(CC1)CCN(C(=O)Nc1cccc(F)c1)CC2	x	-3%	9%	1%	x	0%
Cc1ccc(SC(CC(=O)c2ccc(C)cc2)C(=O)O)cc1 (centres undefined)	u	20%[38.3 µM]	0.13µM*	-20%	8	4%

High-throughput results deposited in PubChem BioAssay by National Center for Advancing Translational Sciences (NCATS).
